Measurements as given in PubChem BioAssay (NCATS).
Records with an inconclusive call do not appear. Active and inactive are the calls of the source. Unless noted, calls come from the whole dose curve; as a rule, active = well fitted curve in the direction sought with a large enough effect; inconclusive = small, poorly fitted or top-dose-only effect, or another doubt; inactive = no such curve, though single readings can be large; an effect the other way counts as inactive or inconclusive.

Columns and labels:
[1] = target: Aldehyde dehydrogenase, mitochondrial (Homo sapiens) (UniProt P05091); assay: qHTS for Inhibitors of the Aldehyde Dehydrogenase Family (ALDH2) Confirmatory screens (AID 2061303; active = well fitted inhibition curve with a large enough effect; title and protocol of this record describe different tests; note: nearly all actives have a fitted effect of over 45% in size; note: potency is the fitted concentration of half-maximal effect)
[2] = qHTS for Inhibitors of the Aldehyde Dehydrogenase Family (ALDH1A2, ALDH1A3, ALDH2, ALDH3A1) (AID 2061307); note: nearly all actives have a fitted effect of over 50% in size; for Potency: test system not described further here; potency is the fitted concentration of half-maximal effect
[3] = target: Aldehyde dehydrogenase, mitochondrial (Homo sapiens) (UniProt P05091); assay: qHTS for Inhibitors of the Aldehyde Dehydrogenase Family (ALDH2) Primary screen (AID 2061308); note: nearly all actives have a fitted effect of over 55% in size; note: potency is the fitted concentration of half-maximal effect
[4] = target: Retinaldehyde dehydrogenase 3 (Homo sapiens) (UniProt P47895); assay: qHTS for Inhibitors of the Aldehyde Dehydrogenase Family (ALDH1A3) Primary screen (AID 2061315);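 note: plate controls were DMSO vehicle for no effect and reference inhibitor for full effect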
[5] = target: Aldehyde dehydrogenase 1A1 (Homo sapiens) (UniProt P00352); assay: qHTS for Inhibitors of the Aldehyde Dehydrogenase Family (ALDH1A1) Confirmatory screens (AID 2061316); note: nearly all actives have a fitted effect of over 65% in size; note: potency is the fitted concentration of half-maximal effect
[6] = target: Retinaldehyde dehydrogenase 3 (Homo sapiens) (UniProt P47895); assay: qHTS for Inhibitors of the Aldehyde Dehydrogenase Family (ALDH1A3) Confirmatory screens (AID 2061311); note: nearly all actives have a fitted effect of over 60% in size; note: potency is the fitted concentration of half-maximal effect
[7] = target: Retinal dehydrogenase 2 (Homo sapiens) (UniProt O94788); assay: qHTS for Inhibitors of the Aldehyde Dehydrogenase Family (ALDH1A2) Confirmation screens (AID 2061314); note: nearly all actives have a fitted effect of over 65% in size; note: potency is the fitted concentration of half-maximal effect
[8] = BET inhibitor-based combinations targeting novel dependencies in MECOM-rearranged (r) AML: SET-2 cell line (AID 2202231); details: SET-2 AML cells viability, CellTiter-Glo luminescence, 48 h; viability: stronger effect = lower value, series mostly up to about 46 µM;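 note: plate controls were DMSO treated cells for no effect and wells without cells for full effect; nearly all actives have a fitted effect of over 35% in size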
Summary of the method: (§1)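 Viability of cells (500 per well) is scored by luminescent CellTiter-Glo at 48 hr post-dosing. Eleven-point titrations are normalized to DMSO and empty controls and reduced to AUC values.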

[9] = BET inhibitor-based combinations targeting novel dependencies in MECOM-rearranged (r) AML: OCI-AML3 cell line (AID 2202232); details: Potency: OCI-AML3 viability;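 note: series mostly up to about 46 µM; plate controls were DMSO vehicle wells for no effect and wells without cells for full effect; nearly all actives have a fitted effect of over 35% in size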
Summary of the method: as §1

[10] = BET inhibitor-based combinations targeting novel dependencies in MECOM-rearranged (r) AML: MV-4-11 cell line (AID 2202233); note: potency is the fitted concentration of half-maximal effect; nearly all actives have a fitted effect of over 45% in size
Summary of the method: (§2)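 Using pin-tool transfer, drugs were added in 11 doses to cells (500/well), incubated 48 hr, and assessed with CellTiter-Glo. Z-AUC is a mean-centring transformation applied separately to each screened line.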

[11] = BET inhibitor-based combinations targeting novel dependencies in MECOM-rearranged (r) AML: HNT-34 cell line (AID 2202234);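 note: plate controls were vehicle wells for no effect and cell-free wells for full effect; nearly all actives have a fitted effect of over 35% in size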
Summary of the method: as §2

[12] = BET inhibitor-based combinations targeting novel dependencies in MECOM-rearranged (r) AML: UCSD-AML1 cell line (AID 2202235);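 note: series mostly up to about 46 µM; plate controls were DMSO vehicle wells for no effect and blank wells for full effect; nearly all actives have a fitted effect of over 40% in size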
Summary of the method: as §2

[13] = BET inhibitor-based combinations targeting novel dependencies in MECOM-rearranged (r) AML: AML-191 cell line (AID 2202236;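 note: plate controls were vehicle wells for no effect and wells without cells for full effect; nearly all actives have a fitted effect of over 35% in size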)
Summary of the method: as §1

[14] = BET inhibitor-based combinations targeting novel dependencies in MECOM-rearranged (r) AML: AML-194 cell line (AID 2202237;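 note: plate controls were vehicle wells for no effect and wells without cells for full effect; nearly all actives have a fitted effect of over 40% in size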)
Summary of the method: as §1

Cc1nc(C2=NC(c3ccccc3Cl)C3=C(CCCC3=O)N2)cs1 (stereo unspecified)
inactive: Potency [1] | Potency [2] | Potency [3] | Potency [4]

Cn1nnnc1Sc1ncnc2scc(-c3cccc(Br)c3)c12
inactive: Potency [1] | Potency [2] | Potency [3] | Potency [4] | Potency [5]

Cc1ccc(C(=O)N2CCC(CCC(=O)N3CCCCC3)CC2)cc1
inactive: Potency [1] | Potency [2] | Potency [6] | Potency [7]

S=C(Nc1cc(Cl)ccn1)N1CCN(c2ccc(Cl)c(Cl)c2)CC1
inactive: Potency [4]
active: Potency [1] 5.62 µM | Potency [2] 6.31 µM | Potency [3] 3.98 µM | Potency [5] 4 µM

CC(C)N1CCc2c(sc(NC(=O)C(F)(F)F)c2-c2nc3ccccc3s2)C1
active: Potency [1] 11.3 µM | Potency [2] 8.96 µM | Potency [3] 31.6 µM | Potency [5] 5.65 µM

FC(F)(F)c1ccc(-c2nc(-c3nnc4n3CCCCC4)c(C(F)(F)F)o2)cc1
inactive: Potency [1] | Potency [2] | Potency [3] | Potency [4]

COc1cccc(CNc2ccc(S(=O)(=O)Nc3ccc(C4CCNCC4)cc3)cc2)c1O
inactive: Potency [1] | Potency [2] | Potency [3] | Potency [4]

O=S(=O)(NCCCCCCNS(=O)(=O)c1c(F)cccc1F)c1ccc2c(c1)OCCO2
inactive: Potency [1] | Potency [3] | Potency [4]
active: Potency [2] 5.01 µM | Potency [5] 8.96 µM

Clc1cccc(-c2ccc(C3Nc4cccc5cccc(c45)N3)o2)c1
active: Potency [1] 5.04 µM | Potency [2] 10.1 µM | Potency [6] 1.59 µM | Potency [7] 11.3 µM

COc1ccc(-n2cnc3cc(C(=O)N4CCCCC4)ccc32)cc1
active: Potency [10] 18.6 µM
inactive: Potency [1] | Potency [2] | Potency [3] | Potency [4] | Potency [5] | viability [8] 112% | Potency [9] | Potency [11] | Potency [12] | Potency [13] | Potency [14]
